CHX counter – counter-screen for Shiga toxin inhibitors: cycloheximide protein synthesis inhibition; 12% of 300,000 active; AID 2314; max response, %; cell reporter, cycloheximide protein synthesis inhibition counterscreen; in the data active = max response mostly above about 13%, no sharp cut-off; inactive = mostly below about 14%; also: read at 38.3 µM for the half of the compounds with a filed dose; 0% is about no effect
Pf growth 48h – inhibits P. falciparum growth in the first generation, 48 h | P. falciparum luciferase growth in erythrocytes, 48 h | 5.9% of 310,000 active | Potency, µM (titrated, usually from 28.7 µM), without a hit: top-dose activity change, negative = inhibition, most hits filed as inhibitors; also: potency is read from the fitted curve at half-maximal effect; % is scaled to controls: 0 for no effect and ±100 for the full control effect
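Here the parasites carry a stable luciferase gene and grow inside erythrocytes in Albumax-based RPMI medium with compound for one erythrocytic cycle. Activity is scored as loss of luminescent signal.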
Shiga toxin inh – blocks Shiga toxin action in Vero cells | inhibition, % at 38.7 µM | Vero cells, Shiga toxin protein synthesis inhibition reporter | 9.2% of 290,000 active; in the data active = inhibition mostly above about 28%, no sharp cut-off; inactive = mostly below about 43%; also: 0% is about no effect
Pf growth 96h – inhibits malaria parasite growth, 96 h; P. falciparum luciferase reporter growth, 96 h; Potency, µM (top dose mostly 28.7 µM), without a hit: top-dose activity change, negative = inhibition, actives largely listed as inhibitors; 6.9% of 320,000 active; AID 504834; also: potency is read from the fitted curve at half-maximal effect; % is scaled to controls: 0 for no effect and ±100 for the full control effect
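Luminescence readout: decreased luciferase signal marks inhibited growth of reporter-expressing P. falciparum in infected red cells (2% hematocrit, 0.05% parasitemia final), exposed to compound two generations (96 h, 37 C, 5% CO2).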
Numbers without * were called inactive; i = inactive; ? = inconclusive; . = not tested or not shown; [ ] = remark or other dose. Sampled rows, rich in hits. Any-hit rate of the full collection: about 21%. Unless noted, calls follow the shape of the dose curve; as a rule, active = well fitted inhibition curve with a large enough effect; inconclusive = small, poorly fitted or top-dose-only effect, or another doubt; inactive = no such curve, though single readings can be large or run the other way.

SMILES | CHX counter | Pf growth 48h | Shiga toxin inh | Pf growth 96h
Clc1ccc(-c2cn(-c3ccccc3)c3[n+]2CCS3)cc1 | -0.7 | ? | -2.0 | 33.6%[5.75 µM]
Cn1ncc(C#N)c1/N=C/N1CCCC1 | -3.1 | . | 25.3 | 18.2%
CCOc1ccc2oc(C(=O)Nc3ccc(N4CCOCC4)cc3)c(C)c2c1 | 0.4 | -18.5% | -4.3 | ?
CCOC(=O)c1ccc2c(c1)N(CC#N)C(=O)C(C)(C)O2 | 16.9* | ? | 30.7 | 29.4%
Cc1cn2c(nc1=O)OC1CC2OC1CO (stereo not drawn) | -1.0 | 7.1% | 10.1 | -0.1%
O=C(/C=C/c1ccccc1)Nc1cccnc1 | 27.6* | 97.8% | 32.8* | ?
CCOc1ccccc1OCCCCOc1ccccc1F | -1.5 | -6.4% | -9.6 | -4.8%
COc1ccccc1NC(=O)N1CCN(C(=O)Nc2ccccc2OC)CC1 | -2.1 | -13.9% | -3.0 | 31.7%
Cc1ccc(NC(=O)CN2CCCCCC2)cc1Br | 18.7* | 16.8% | 73.1 | ?
CCN(C(=O)COC(=O)C1CCN(S(=O)(=O)c2ccc(C)c(C)c2)CC1)C1CCCCC1 | . | ? | . | -17.0%
Clc1ccc(-n2cccc2)cn1 | -3.8 | 1.4% | 32.1 | -7.5%
O=C(NCc1ccc2c(c1)OCO2)C(=O)Nc1ccccc1 | 22.1* | 103.8% | 90.5* | 4.0%
C=CCn1c2ccccc2c(=O)c2cc(C#CC[C@@H](C)O)ccc21 | . | 0.0% | . | ?
Cc1c(F)cccc1NC(=O)c1ccc2c(c1)CCN2S(C)(=O)=O | 8.9* | ? | 164.8* | 2.9%
CCOc1ccc2nc(SCC(=O)Nc3ccc4[nH]c(=O)[nH]c4c3)[nH]c2c1 | . | ? | . | -64.2%
O=C(NCc1ccco1)c1ccc(C(=O)NCc2ccco2)s1 | -11.9 | -8.1% | -45.2 | .
COC(=O)c1cccc2nc3c(C(C)O)cccc3nc12 (stereo not drawn) | 8.1* | -2.5% | 21.7 | ?
CC(C)CN1CCNC(=O)C1CC(=O)NCCc1cnn(-c2ccccc2)c1 (stereo not drawn) | -3.4 | 30.7% | -1.7 | ?
O=C(NCC1CCCO1)c1cccc(C(=O)NCC2CCCO2)c1 (stereo not drawn) | -1.5 | 19.9% | -7.6 | 5.5%
COc1ccccc1NC(=O)c1ccc(C)c(S(=O)(=O)N2CCCCC2)c1 | 25.7 | ? | 12.5 | ?
COC(=O)c1ccccc1OCCCOc1ccc(C=O)cc1OC | 36.9* | 43.5% | 86.5* | 139.1%
COc1ccccc1OCCn1cc(/C=N/n2cnnc2)c2ccccc21 | -5.2 | ? | 14.5 | ?
OC(COc1ccccc1)CN1CCN(CC(O)COc2ccccc2)CC1 (stereo not drawn) | -1.7 | 8.7% | 10.8 | 16.9%
O=S(=O)(Cc1noc(-c2ccc(Cl)cc2)n1)Cc1ccco1 | -1.9 | 8.6% | -13.9 | 54.5%
CC(NC(=O)c1ccco1)C1COc2ccccc2O1 (stereo not drawn) | -3.8 | . | -12.7 | 10.4µM*
SMILES | CHX counter | Pf growth 48h | Shiga toxin inh | Pf growth 96h
COc1cccc(Oc2nccc(N(C)C)c2C#N)c1 | 15.5* | 108.3% | 38.7* | 81.0%
O=C(Nc1nc2ccccc2s1)C1CCN(C(=O)c2ccco2)CC1 | 3.3 | -8.1% | 35.3 | 11.2%
Cc1ccc(-c2nnn(CC(=O)N3CCCCC3)n2)cc1 | 18.6* | -0.2% | . | 8.2%
C=CCOC(=O)C1=C(C)NC(=O)NC1c1ccc2c(c1)OCO2 (stereo not drawn) | -3.2 | -24.9% | -9.4 | ?
O=C(N/N=C/c1cc(Br)cs1)c1c[nH]c2ccccc12 | 44.2* | ? | 62.4* | ?
ClCc1csc(-c2ccccc2Cl)n1 | 13.0 | -4.5% | 4.9 | 15.7%
O=C1CCC([N+](=O)[O-])C(c2ccccc2C(F)(F)F)N1 (stereo not drawn) | -0.8 | 0.5% | -10.8 | ?
C/C(=N\O)c1cc(Cl)ccc1O | -2.7 | 42.5% | -5.8 | 28.3%
CCOC(=O)C1(CCOc2ccccc2)CCN(Cc2ccc(NC(C)=O)cc2)CC1 | 0.6 | 13.1µM* | -22.7 | 15.0%
COc1cc(C)nc(N2CCC(C(N)=O)CC2)n1 | -2.8 | 9.2% | -11.3 | 9.28µM*
COc1ccc(C2CN=NC23CCc2ccccc2C3=O)cc1 (stereo not drawn) | 15.5 | 13.1µM* | 20.0 | ?
CCN(CC(=O)Nc1ccc(NC(C)=O)cc1)C(=O)CC1OC(=O)c2ccccc21 (stereo not drawn) | . | 6.1% | . | 31.7%
CCCCN(C(=O)Cc1ccc(S(=O)(=O)N2CCOCC2)s1)c1ccccc1 | . | ? | . | 11.7µM*
CCCn1nnc(NC(=O)/C=C/c2ccco2)n1 | 13.6 | 40.1% | 16.6 | 36.1%
CC(NC(=O)c1cccs1)C(S)c1ccccc1 (stereo not drawn) | 1.4 | -10.7% | 3.0 | ?
COc1cc(OC)cc(-c2nc3ccccc3s2)c1 | 46.1* | 171.5% | 72.1* | i
COc1ccc(S(=O)(=O)N2CCCCC2)cc1NC(=O)CCOc1cc(C)ccc1C | . | ? | . | 11.7µM*
O=C(O)c1c(NC(=O)c2cccc3ccccc23)sc2c1CCC2 | -2.4 | . | 15.7 | -8.2%
Cc1ccc(OCC(=O)OCC(=O)N2c3ccccc3CC2C)cc1C (stereo not drawn) | . | -2.7% | . | 15.4%
COc1cccc(C(=O)NC2=NCCS2)c1OC | 30.7* | 93.4% | 63.4* | ?
Cn1c(=NC(=O)CS(=O)(=O)c2ccccc2)sc2cc([N+](=O)[O-])ccc21 | . | 11.7µM* | . | ?
O=C(NS(=O)(=O)Oc1ccccc1F)OC[C@@H]1CCCN2CCCCC12 (stereo partly drawn) | -4.8 | -4.9% | -8.1 | 87.2%
CN1CCC(N(C)C(=O)CCc2nc3ccccc3n2-c2ccccc2)CC1 | -3.5 | -13.2% | -7.4 | ?
NCCNC(=O)c1c(NC(=O)c2ccccc2)sc2c1CCCC2 | 23.8* | ? | 45.9 | ?
COC(=O)C1=C(C)N(Cc2ccccc2)C(=NCCc2cccnc2)N[C@H]1c1ccccc1 | -2.9 | ? | 1.0 | 14.7µM*
SMILES | CHX counter | Pf growth 48h | Shiga toxin inh | Pf growth 96h
CC(C)N(C(=O)COc1ccc(Br)cc1Cl)C(C)C | -2.0 | -6.8% | -16.0 | ?
Cc1ccc(-c2nc3cc(N)ccc3o2)c(C)c1 | 33.2* | 273.5% | 66.0* | 213.3%
CCOC(=O)N1CCC2(CC1)C(C#N)=C(N)Oc1c2c(C)nn1-c1cccc(Cl)c1 | -3.0 | 9.28µM* | 0.3 | 23.2%
Cc1ccc(OC(C)C(=O)N2CC(=O)Nc3ccccc32)cc1 (stereo not drawn) | -0.7 | -5.6% | -5.7 | -21.3%
CC(=O)/C=C(\C)Nc1ccccc1O | 6.3 | ? | 21.6 | ?
COc1ccccc1NC(=S)NC(C)=O | -2.3 | -17.1% | -8.9 | ?
CN(C(=O)CSc1nnc(CN2CCCC2)n1Cc1ccccc1)c1ccccc1 | . | 11.7µM* | . | ?
CC(=O)NC1(c2ccccc2)CCN(Cc2nnnn2C(C)(C)C)CC1 | -1.6 | 5.3% | -10.1 | 11.7µM*
Cc1cccc(CCNC(=O)CC2C(=O)NCCN2Cc2ccccc2C)n1 (stereo not drawn) | 1.2 | -53.9% | 21.7 | 11.7µM*
CCOc1ccc(N(CC(=O)Nc2cccc(OC)c2)S(=O)(=O)c2c(C)noc2C)cc1 | -1.9 | ? | -16.3 | 0.828µM*

Source: PubChem BioAssay
